Data taken from PubChem BioAssay.
The source made the active and inactive calls. Unless noted, how the calls were made is not given here.

Tests used:
[1] = resazurin metabolic signal in HepG2 cells – cell-based, resazurin fluorescence, 24 h, PK04 Diversity Set, profiling panel (AID 1172); details: HepG2 viability, higher = more signal; further: test concentration not given here
[2] = budding yeast growth changes without added modifier – OD600, strain BY4716, 24 h, basal condition, primary screen (AID 1173); details: S. cerevisiae BY4716 growth, OD600, 24 h; higher = more signal, called active from +8 up or from −8 down
[3] = viability profiling in MM1S myeloma cells – cell-based, resazurin fluorescence, basal, 24 h, PK04 Diversity Set, profiling panel (AID 1174); details: higher = more signal, called active from +8 up or from −8 down;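 further: MM1S multiple myeloma cell line; test concentration not given here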
[4] = target: Dihydroorotate dehydrogenase (quinone), mitochondrial (Plasmodium falciparum (isolate 3D7)) (UniProt Q08210); experiment: inhibition of P. falciparum DHODH – biochemical, C-terminal His tag, absorbance 600 nm, primary screen (AID 1175); details: PfDHODH enzyme, DCIP absorbance 600 nm; higher = more signal, called active from +8 up or from −8 down;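 further: recombinant parasite enzyme with a five histidine tag at its C terminus; test concentration not given here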
[5] = inhibition of PAO1 biofilm formation – strain PAO1, LB-PBS medium, absorbance 600 nm, primary screen (AID 1176); further: test concentration not given here; details: P. aeruginosa PAO1 growth/biofilm, A600, 12 h; higher = more signal
[6] = growth modulation of vineyard yeast isolate – strain RM11-1a, OD600, basal, 24 h, primary screen (AID 1177);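 further: cultures grown under basal conditions with no added stressor; test concentration not given here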; details: S. cerevisiae RM11-1a growth, OD600, 24 h; higher = more signal, called active from +8 up or from −8 down
[7] = growth of efflux-deficient E. coli DRC39 – strain DRC39, OD650, 24 h, E. coli filamentation inducers, primary screen (AID 1178);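 further: growth measured as culture turbidity by optical density at 650 nm; test concentration not given here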; details: E. coli DRC39 acrAB, higher = more signal, called active from +8 up or from −8 down
[8] = growth of efflux-deficient E. coli DRC39 – strain DRC39, OD650, 48 h, E. coli filamentation inducers, primary screen (AID 1179);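 further: screen aims at cell division blockers that make cells filament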; details: E. coli DRC39 delta-acrAB growth, higher = more signal, called active from +8 up or from −8 down
[9] = viability profiling in RPMI8226 myeloma cells – cell-based, resazurin fluorescence, basal, 24 h, PK04 Diversity Set, profiling panel (AID 1180); details: higher = more signal;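 further: RPMI8826 multiple myeloma cell line at 5000 cells per well; test concentration not given here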
[10] = target: E3 ubiquitin-protein ligase XIAP (Homo sapiens) (UniProt P98170); experiment: small molecules binding XIAP protein – biophysical, small-molecule microarray, fluorescence 635 nm, primary screen (AID 1181); details: higher = more signal;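 further: score merges 667 nm emission and signal to noise over triplicate slides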
Chain of E3 ubiquitin-protein ligase XIAP (Homo sapiens) (P98170 whole entry, looked up): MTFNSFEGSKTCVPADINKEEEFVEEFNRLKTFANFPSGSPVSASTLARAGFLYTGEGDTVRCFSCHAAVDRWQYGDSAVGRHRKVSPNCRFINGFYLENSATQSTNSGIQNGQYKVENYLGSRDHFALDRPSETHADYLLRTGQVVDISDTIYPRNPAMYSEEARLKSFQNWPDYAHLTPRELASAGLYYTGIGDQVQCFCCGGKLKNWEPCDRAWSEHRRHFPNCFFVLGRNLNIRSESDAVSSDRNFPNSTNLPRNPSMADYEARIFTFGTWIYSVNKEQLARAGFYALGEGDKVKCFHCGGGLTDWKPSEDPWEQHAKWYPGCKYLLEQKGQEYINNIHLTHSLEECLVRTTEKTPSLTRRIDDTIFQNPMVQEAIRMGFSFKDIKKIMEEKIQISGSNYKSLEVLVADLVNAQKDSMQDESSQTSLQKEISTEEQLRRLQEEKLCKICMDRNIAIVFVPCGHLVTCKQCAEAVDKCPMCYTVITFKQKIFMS

Chain of Dihydroorotate dehydrogenase (quinone), mitochondrial (Plasmodium falciparum (isolate 3D7)) (Q08210 whole entry, looked up): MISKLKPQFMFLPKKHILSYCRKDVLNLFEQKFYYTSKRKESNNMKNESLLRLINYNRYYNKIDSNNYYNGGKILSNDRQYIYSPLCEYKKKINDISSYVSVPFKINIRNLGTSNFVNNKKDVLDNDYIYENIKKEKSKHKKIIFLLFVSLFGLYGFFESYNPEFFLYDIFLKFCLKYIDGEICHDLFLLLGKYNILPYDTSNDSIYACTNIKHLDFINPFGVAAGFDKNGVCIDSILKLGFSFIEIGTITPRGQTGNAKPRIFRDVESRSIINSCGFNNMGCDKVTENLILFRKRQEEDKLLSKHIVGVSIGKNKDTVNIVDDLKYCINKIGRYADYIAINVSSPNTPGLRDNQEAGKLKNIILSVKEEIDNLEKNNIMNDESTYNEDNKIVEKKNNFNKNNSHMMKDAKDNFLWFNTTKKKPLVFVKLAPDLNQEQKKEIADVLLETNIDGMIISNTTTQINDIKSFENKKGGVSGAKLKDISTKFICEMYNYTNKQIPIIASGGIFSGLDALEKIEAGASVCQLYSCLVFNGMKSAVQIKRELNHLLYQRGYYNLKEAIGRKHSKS

Row | Structure (SMILES) | z-score [1] | z-score [2] | z-score [3] | composite z-score [4] | z-score [5] | z-score [6] | z-score [7] | z-score [8] | z-score [9] | composite z-score [10]
1 | CON=C(C)CCC(=O)OC[C@H]1O[C@H](c2ccccc2)C=C[C@@H]1Oc1ccc(OC)cc1 | 0.0444 | 0.831 (inactive) | 0.289 (inactive) | -0.0389 (inactive) | 0.0981 (inactive) | 1.44 (inactive) | 0.732 (inactive) | -1.76 (inactive) | 0.268 | 0.0619
2 | C=C(C)C(=O)OCC1CN2[C@@H](CC[C@@H](C)[C@@H]2c2ccc(Br)cc2)C(=O)O1 (stereo not given in full) | 0.679 | -0.638 (inactive) | 0.653 (inactive) | -0.134 (inactive) | -0.564 (inactive) | -0.18 (inactive) | 0.0293 (inactive) | -1.59 (inactive) | 0.759 | -0.0899
3 | C=Cc1ccc([C@H]2N[C@H](C(=O)O)CC[C@@H]2C)cc1 | -0.869 | -0.366 (inactive) | -0.601 (inactive) | -0.13 (inactive) | -0.54 (inactive) | -0.649 (inactive) | 0.505 (inactive) | 0.296 (inactive) | -0.845 | -0.168
4 | Cc1cc2c(nc1C)CCCCN2CC(C)ON=C1[C@H]2CCn3c(=O)n(-c4ccccc4)c(=O)n3[C@H]2[C@H](O)[C@@H]2O[C@H]12 (stereo not given in full) | -1.22 | -0.683 (inactive) | -3.13 (inactive) | -0.498 (inactive) | -0.525 (inactive) | 0.722 (inactive) | 0.588 (inactive) | 1.2 (inactive) | -0.459 | -0.327
5 | CCOC(=O)CCN1C(=O)[C@H]2[C@H]3[C@H](O)[C@H](O)CC(=NOCc4ccccc4)[C@H]3CC[C@H]2C1=O | -0.436 | 0.556 (inactive) | -1.34 (inactive) | 0.461 (inactive) | 0.365 (inactive) | 0.632 (inactive) | 0.955 (inactive) | 1.08 (inactive) | -0.775 | 0.012
6 | CCN1C(=O)[C@H]2[C@H]3[C@H](O)[C@H](O)CC(=NO[C@@H](C)c4cn([C@H](CO)Cc5ccccc5)nn4)[C@@H]3CC[C@H]2C1=O | -0.817 | 0.833 (inactive) | -0.866 (inactive) | -0.642 (inactive) | 0.135 (inactive) | 0.47 (inactive) | 0.121 (inactive) | -0.336 (inactive) | -0.504 | 0.0451
7 | CO[C@H]1COC(=O)[C@@H](C)COC(=O)[C@H](C)NC(=O)CC=C[C@H]1C | 0.926 | -0.916 (inactive) | 0.433 (inactive) | 0.289 (inactive) | -1.13 (inactive) | -0.212 (inactive) | 0.618 (inactive) | -0.539 (inactive) | 0.351 | -0.327
8 | O=C1CCCC=C1C(CCc1ccccc1)OC(=O)c1ccc(Br)cc1 (stereo not given) | -0.0575 | -0.744 (inactive) | -0.688 (inactive) | -1.19 (inactive) | 1.18 (inactive) | -0.0079 (inactive) | -0.147 (inactive) | -0.247 (inactive) | 0.504 | 0.289
9 | CCC=CCCC(OC(=O)c1ccc(Br)cc1)C1=CCCCC1=O (stereo not given) | -0.0791 | -2.43 (inactive) | -1.06 (inactive) | -1.38 (inactive) | 0.119 (inactive) | -0.791 (inactive) | 0.181 (inactive) | 0.0322 (inactive) | -0.88 | -0.291
10 | CCOC(=O)[C@H](Cc1ccccc1)NC(=O)CCC1CC(OC(=O)NCCc2ccc(F)cc2)CC2(CCCC(COC(=O)NCCc3ccccc3OC)O2)O1 (stereo not given in full) | -0.0425 | 0.456 (inactive) | -0.288 (inactive) | -0.732 (inactive) | 0.626 (inactive) | 0.476 (inactive) | -0.0222 (inactive) | -1.19 (inactive) | 0.0228 | -0.0796
11 | CO[C@@H]1C=CCC(=O)N[C@@H](C)C(=O)OC[C@@H](OC)[C@H](C)CCCC(=O)OC[C@H]1C | 0.287 | -0.445 (inactive) | 0.719 (inactive) | -1.38 (inactive) | -0.479 (inactive) | -0.935 (inactive) | 0.853 (inactive) | 0.174 (inactive) | 1.58 | -0.269
12 | Cc1cc2c(nc1C)CCCCN2CC(C)ON=C[C@@H](C)[C@H](OCc1ccccc1)C(C)C (stereo not given in full) | 1.48 | -5.49 (inactive) | 0.674 (inactive) | -0.983 (inactive) | 0.675 (inactive) | -1.02 (inactive) | -0.152 (inactive) | -0.4 (inactive) | 1.4 | 0.0856
13 | C=CC[C@@H]1C=C[C@H](ON=C(C)CCC(=O)OC[C@H]2O[C@H](c3ccccc3)C=C[C@@H]2Oc2ccc(OC)cc2)[C@@H](CO)O1 | 0.0276 | 0.31 (inactive) | -0.517 (inactive) | -0.582 (inactive) | 0.347 (inactive) | -0.0293 (inactive) | 0.741 (inactive) | 1.15 (inactive) | -0.212 | -0.0272
